Test results taken from PubChem BioAssay (NCI).
Where “and” joins values, the source holds several entries; their conditions need not be identical. Equal values may be shown once. About 83,000 compounds went through this panel and 20% of them were active in at least one assay; those are over-represented in the sample as a whole.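 The endpoint reported here, percent growth, reads 100 for growth as untreated, 0 for no net growth and -100 for all cells dead.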 Calls of active or inactive are those of the source.

These compounds were tested on OVCAR-5 ovarian (assay: NCI-60 one-dose screen, 48 h (100 = growth as untreated, 0 = no growth, -100 = all killed)). Settings: 10 µM.
Description: Growth inhibition of the OVCAR-5 human tumor cell line is measured as a screen for anti-cancer activity. Cells are grown in 96 well plates and exposed to the test compound for 48 hours. Compounds are tested at a single concentration, which is 10^-5 M for most compounds. The reported endpoint is percent growth (GI% or GIPRCNT), where numbers from 0 - 100% represent growth inhibition, and numbers from -100% - 0 represent cell death. For example, a value of 40 represents 60% growth inhibition. A value of 0 means no net growth occurred over the course of the experiment. A value of -40 indicates 40% of cells at the beginning of the experiment died by the end of the experiment. A value of -100 means all cells are dead at the end of the experiment.
NCI-60 Human Tumor Cell Lines Screen was performed using the standard one-dose NCI protocol, which is described in more detail at https://dtp.cancer.gov/discovery_development/nci-60/default.htm.
Compounds with GIPRCNT values below 10 were considered active. Activity score was based on GIPRCNT using the following formula: […]
Score is 0 for GIPRCNT values of 100 or above, 50 for GIPRCNT values of 0, and 100 for GIPRCNT values of -100.

Row | Compound | growth
1 | O=C(Nc1cccc(Br)c1)Oc1cccc2cccnc12 | 108% (inactive)

Same assay, conditions: 10 µM unless noted

Row | Compound | growth
2 | CNc1ccc(N)cc1 | 106% (inactive)
3 | CN(C)C(=O)SC1=C(c2c(Cl)cccc2Cl)C(=O)c2ccccc21 | 106% (inactive)
4 | N#CSCc1ccc(Cl)c(CSC#N)c1 | 68.7% (inactive)
5 | CCC(c1cccc(O)c1)C(CC)c1cccc(O)c1 (stereo not given) | 96.3% (inactive)
6 | Oc1c(Br)cc(Cl)cc1C(c1cc(Cl)cc(Br)c1O)C(Cl)(Cl)Cl | 42% (inactive)
7 | COC(=O)[C@@]12OC[C@]34[C@H]([C@@H](O)[C@@H]1O)[C@@]1(C)[C@H](O)C(=O)C=C(C)[C@@H]1C[C@H]3OC(=O)C(OC(C)=O)[C@@H]24 (stereo not given in full) | -11.5% (active)
8 | COC(=O)c1nc(=S)[nH]c(C(=O)OC)c1C(=O)c1ccccn1 | 57.9% (inactive)
9 | CC1SC(=S)N(c2ccc(Cl)cc2)C1=O (stereo not given) | 91.3% (inactive) and 89.6% (inactive)
10 | O=C(O)c1ccc2c3c(ncnc13)-c1ccccc1C2=O | 116% (inactive)
11 | Cc1cc(C(C)(CC(C)C)c2ccc(O)c(C)c2)ccc1O | 113% (inactive)
12 | COc1ccc(N=N/N=c2\sc3cc(OC)ccc3n2C)cc1 | 98.6% (inactive)
13 | O=C1c2ccccc2C(=O)c2sc(Nc3cccc(Cl)c3)nc21 | -67.4% (active)
14 | Cc1ccnc2c1ccc1c(C)ccnc12 | 48.8% (inactive)
15 | NC(=S)N/N=C/c1ccc(Cl)s1 | 111% (inactive)
16 | Cc1ccnc(NC(c2ccccc2)c2ccc3cccnc3c2O)c1 (stereo not given) | 69.9% (inactive)
17 | Cc1ccc(NS(=O)(=O)c2ccc(C)cc2)cc1 | 111% (inactive) and 105% (inactive)
18 | C1=C(c2ccccc2)C(c2ccc(OCCN3CCCCC3)cc2)Oc2ccccc21 (stereo not given) | 72.4% (inactive)
19 | O=C(O)C1C2CC3C(OC(=O)C31)C2Br (stereo not given) | 103% (inactive) and 100% (inactive)
20 | CC1OC2CC(=O)OC2C2=C1C(=O)c1c(O)cccc1C2=O (stereo not given) | -75.2% (active)

Row | Compound | growth
21 | CN=C(N)N/N=C(\C)c1ccc2c(c1)Cc1cc(/C(C)=N/NC(N)=NC)ccc1-2 | -44.4% (active)
22 | c1ccc2c(c1)Nc1cc3ccccc3cc1N2 | 69.7% (inactive)
23 | O=C(/C=C/c1cccc(Cl)c1)c1ccccc1 | 97.9% (inactive) and 95.6% (inactive)
24 | O=C1c2cccnc2-c2nccc3c2c1nc1cc(Br)ccc13 | 32.3% (inactive) and -53% (active)
25 | O[C@H]1[C@H]2c3cc4c(cc3CN3CCC(=C[C@@H]1O)[C@H]23)OCO4 | 34.5% (inactive)
26 | CN(Cc1cnc2nc(N)nc(N)c2n1)c1ccc(C(=O)NC(CCC(=O)O)C(=O)O)cc1 (stereo not given) | 44.9% (inactive)
27 | CC(C)c1ccc2nc3ccc(C(=O)NCCN4CCN(c5ccccc5)CC4)cn3c(=O)c2c1 | 91.1% (inactive)
28 | COC(=O)Nc1nc2ccc(C(=O)c3ccccc3)cc2[nH]1 | 20.7% (inactive) and 47.1% (inactive)
29 | O=C(Oc1cccc2cccnc12)c1ccccc1 | 105% (inactive) and 107% (inactive)
30 | N#CC1C(=O)SC2c3ccccc3C(=O)c3ccccc3C12 (stereo not given) | 105% (inactive)
31 | NC(N)=N/N=C/c1ccc([N+](=O)[O-])o1 | 123% (inactive)
32 | O=C(/C=C\c1cc(Br)ccc1O)/C=C/c1cc(Br)ccc1O | -22.2% (active)
33 | CC1(C)CC([P+](c2ccccc2)(c2ccccc2)c2ccccc2)=NN1 | 67.7% (inactive)
34 | Cc1ccc2nc(-[n+]3cc4ccccc4cc3C)ccc2c1 | 61.4% (inactive)
35 | O=C(CC1(O)C(=O)Nc2c(Cl)ccc(Cl)c21)c1ccc(Cl)cc1Cl (stereo not given) | 110% (inactive)
36 | CCCCCCC(C)c1ccccc1O (stereo not given) (tested in a mixture with another compound) | 104% (inactive)
37 | CC(=O)ON=C1C=CC(=C(C#N)c2ccccc2)C=C1 | 123% (inactive)
38 | C/C=C1\SC(=S)NC1=O | 94.9% (inactive)
39 | CCOC(=O)/C=C/c1ccc([N+](=O)[O-])o1 | 75% (inactive)

Same assay, conditions: 100 µM

Row | Compound | growth
40 | O=C(Nc1cccc(Br)c1)Oc1cccc2cccnc12 | 9.37% (active)
